In PubChem BioAssay AID1671192 (National Center for Advancing Translational Sciences (NCATS), 2021):
Inconclusive results are not listed. Active and inactive are the calls of the source. Calls come from the whole dose curve; as a rule, active = well fitted curve in the direction sought with a large enough effect; inconclusive = small, poorly fitted or top-dose-only effect, or another doubt; inactive = no such curve, though single readings can be large or run the other way.

biological target: Polyunsaturated fatty acid lipoxygenase ALOX15 (Homo sapiens) (UniProt P16050); assay: Counterscreen qHTS for inhibitors of human arachidonate 12S-lipoxygenase (ALOX12): ALOX15 Assay; conditions: purified ALOX15 enzyme activity; series mostly up to 110 µM; activity change, negative = inhibition: at the top concentration; note: 0% is about no effect
Sequence (P16050 whole entry, looked up): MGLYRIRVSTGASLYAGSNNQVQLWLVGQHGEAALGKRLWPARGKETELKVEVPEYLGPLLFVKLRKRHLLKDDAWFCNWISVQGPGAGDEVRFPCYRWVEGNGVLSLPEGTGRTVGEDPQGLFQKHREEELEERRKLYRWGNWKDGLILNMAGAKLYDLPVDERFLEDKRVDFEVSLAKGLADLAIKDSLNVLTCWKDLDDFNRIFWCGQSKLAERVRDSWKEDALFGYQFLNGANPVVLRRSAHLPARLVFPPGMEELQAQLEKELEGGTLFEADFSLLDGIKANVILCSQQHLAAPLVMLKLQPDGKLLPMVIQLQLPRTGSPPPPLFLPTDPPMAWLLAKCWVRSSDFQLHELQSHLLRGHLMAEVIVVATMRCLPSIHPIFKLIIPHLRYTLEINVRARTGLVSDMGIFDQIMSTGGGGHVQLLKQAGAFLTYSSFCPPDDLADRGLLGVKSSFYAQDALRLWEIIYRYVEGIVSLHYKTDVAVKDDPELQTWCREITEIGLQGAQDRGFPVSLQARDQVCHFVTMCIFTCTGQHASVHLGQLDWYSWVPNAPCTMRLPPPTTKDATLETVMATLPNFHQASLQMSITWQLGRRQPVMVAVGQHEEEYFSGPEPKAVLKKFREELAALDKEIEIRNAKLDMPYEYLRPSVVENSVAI
In short: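 Purified human ALOX15 (15hLO-1) at 40 nM in 25 mM HEPES, 0.01% Triton X-100, pH 7.5, preincubated with compound 15 min at RT. Then 50 uM arachidonic acid for 30 min; hydroperoxide detected by Fe-xylenol orange as the 573/405 nm absorbance ratio.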

Structure (SMILES)	activity change, negative = inhibition
COCCNc1ncnc2c1CN(C1CCCNCC1)C(=O)CN2C (centres undefined)	-7.74% [at 146 µM] (inactive)
CC(=O)Nc1ccc(C(=O)N2C3CCC2CN(C(C)C)C3)cc1	16.4% [at 146 µM] (inactive)
O=C(N1CCCC1)N1CCCC(c2nnc3n2CCNC3)C1 (centres undefined)	9.46% [at 146 µM] (inactive)
C[S+](=O)([O-])N1Cc2ccccc2OC2(CCN(C(=O)c3ccc(N)nc3)CC2)C1	-15.1% (inactive)
CN1CC(=O)N(C2CCCNC2)Cc2c(NC3CCCCCC3)ncnc21 (centres undefined)	-19% (inactive)
CN1CC(=O)N(C2CCNCC2)Cc2c(NCCOc3ccccc3)ncnc21	-4.67% (inactive)
COc1ccc(NCCN2CCCC2)cc1	-46.2% [at 233 µM] (inactive)
COc1ccc(CC(=O)N2Cc3ccccc3CC23CCCN([S+](C)(=O)[O-])C3)cc1 (centres undefined)	7.85% (inactive)
COc1cccc(O)c1CN1CCCC12Cc1ccccc1CNC2=O (centres undefined)	-14.9% (inactive)
O=Cc1ccccc1-c1ccc(O)cc1	-7.86% [at 233 µM] (inactive)
O=C(O)CCC(=O)N1Cc2ccccc2CC2(CCCN2Cc2ccccc2)C1 (centres undefined)	-22.9% (inactive)
CN1CCC(C(=O)N2Cc3ccccc3CC3(CCCN(CC4CCNCC4)C3)C2)CC1 (centres undefined)	-6.02% (inactive)
CCOCCNc1ncnc2c1CN(C1CCNCC1)C(=O)CN2C	-12.2% (inactive)
CCCC(=O)N1Cc2ccccc2CC2(CCN(Cc3ccc(O)cc3)C2)C1 (centres undefined)	3.88% (inactive)
Cn1cccc1CN1CCC2(CC1)C(=NC1CCCCC1)NC(=O)N2c1cc(F)cc(F)c1	-4.86% (inactive)
CC(C)Cc1ccc(CN2CCC3(Cc4ccccc4CNC3=O)C2)cc1 (centres undefined)	-25% (inactive)
O=C1Nc2ccccc2CN(C/C=C/c2ccccc2)C12CCNC2 (centres undefined)	-5.11% [at 146 µM] (inactive)
NCc1ccc(-c2cccc(C(F)(F)F)c2)cc1	29.9% [at 146 µM] (inactive)
CN1CC(=O)N(C2CCCNC2)Cc2c1ncnc2N1CCN(Cc2ccccc2)CC1 (centres undefined)	-18.3% (inactive)
